For nine compounds, outcome and AC50 results are on record in PubChem BioAssay (EPA / NIEHS).

“And” between values parts separate entries of the source, which are not always exact repeats. Equal entries are not always repeated. Results filed as inconclusive are left out. The source holds several records for some structures; these can differ, active in one and inactive in another. The source made the active and inactive calls. How the source made its calls, unless noted: active means hit-call score of the fitted dose curve at least 0.9, where 1 is the maximum; inconclusive means response in the unintended direction; inactive means score below 0.9.

The nature of experiment [1]: ATG_RORE_CIS: Attagene CIS-FACTORIAL HepG2 Assay for human RAR-related Orphan Receptor Element (RORE) (AID 2282959; active means hit-call score of the fitted dose curve at least 0.9, where 1 is the maximum; inactive means score below 0.9). The conditions noted are these: HepG2 Attagene cis-factorial RORE reporter, mRNA; actives raise or lower the signal. The method in brief:
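A 24-hour exposure of transfected HepG2 hepatoma cells precedes RNA isolation and reporter RT-PCR. Labeled products are digested with HpaI and resolved by capillary electrophoresis, with gain or loss of signal scored relative to DMSO.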

The target of experiment [2] is Nuclear receptor subfamily 1 group I member 3 (Homo sapiens) (UniProt Q14994). The experiment can be described thus: ATG_CAR_TRANS: Attagene TRANS-FACTORIAL HepG2 Assay for human Constitutive Androstane Receptor (CAR) (AID 2282969).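 Further: activators raise reporter mRNA above DMSO so AC50 marks induction.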 The note with it: HepG2 Attagene TRANS-FACTORIAL CAR reporter. The method in brief: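 Signal is reporter mRNA induction relative to DMSO, measured 24 h after dosing by RT-PCR with fluorescent primer extension and capillary electrophoresis. Human HepG2 liver cells carried transiently transfected chimeric NR-Gal4/GAL4-UAS reporter constructs.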
Chain of Nuclear receptor subfamily 1 group I member 3 (Homo sapiens) (Q14994 whole entry, looked up, the tested form may be a part): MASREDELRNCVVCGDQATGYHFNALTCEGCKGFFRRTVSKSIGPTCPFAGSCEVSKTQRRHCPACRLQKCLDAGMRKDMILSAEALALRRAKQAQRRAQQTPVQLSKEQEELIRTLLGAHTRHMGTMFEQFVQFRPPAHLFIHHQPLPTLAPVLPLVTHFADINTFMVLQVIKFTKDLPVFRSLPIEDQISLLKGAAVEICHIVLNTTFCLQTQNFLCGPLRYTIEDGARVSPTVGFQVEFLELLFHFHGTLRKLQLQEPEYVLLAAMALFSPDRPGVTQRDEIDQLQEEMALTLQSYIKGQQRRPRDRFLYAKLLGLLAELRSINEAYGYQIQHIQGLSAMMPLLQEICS

Experiment [3] is described as follows: ATG_M_19_TRANS: Attagene TRANS-FACTORIAL HepG2 Assay for M19 Transcription Factor (Internal Marker) (AID 2282974). The conditions noted are these: HepG2 Attagene TRANS-FACTORIAL M19 internal marker reporter. The method in brief: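 Transfected HepG2 (GAL4-UAS MRTUs), 24 h compound, TriZol RNA, DNase-treated RT, reporter PCR, FAM label, HpaI digest, CE fluorescence; gain vs DMSO.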

Experiment [4] in a line: ATG_GAL4_TRANS: Attagene TRANS-FACTORIAL HepG2 Assay for GAL4 (Internal Marker) (AID 2282976). The note with it: HepG2 Attagene TRANS GAL4 internal marker reporter. The method in brief: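 Fluorescence from capillary electrophoresis of labelled RT-PCR products quantifies reporter mRNA induction after 24 h dosing of HepG2 cells carrying transfected GAL4-UAS reporter transcription units. Vehicle DMSO serves as baseline.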

The target in experiment [5] is Glucocorticoid receptor (Homo sapiens) (UniProt P04150). The experiment can be described thus: ATG_GR_TRANS: Attagene TRANS-FACTORIAL HepG2 Assay for human Glucocorticoid Receptor (GR) (AID 2282978).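 Further: activators score as hits since higher reporter transcript over DMSO is fitted.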 The conditions noted are these: HepG2 Attagene TRANS GR reporter, mRNA transcription. The method in brief:
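After 24 h incubation with test chemical, transfected HepG2 cells were lysed for RNA; reporter cDNA was amplified, FAM-labelled, HpaI-digested and sized on a capillary analyser. Signal gain relative to DMSO was scored.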

The target of experiment [6] is Peroxisome proliferator-activated receptor gamma (Homo sapiens) (UniProt P37231). Description: ATG_PPARg_TRANS: Attagene TRANS-FACTORIAL HepG2 Assay for human Peroxisome Proliferator-activated Receptor-gamma (PPARg) (AID 2283007). The method in brief:
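Twenty-four hours after chemical dosing of transiently transfected HepG2 cells, isolated RNA was converted to cDNA, reporter sequences amplified and 6-FAM-labelled, then HpaI-digested and analysed by capillary electrophoresis. Signal increase against DMSO was fitted.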

The target of experiment [7] is human Vitamin D Receptor (VDR), VDR (gene 7421) (UniProt P11473). Description: ATG_VDR_TRANS: Attagene TRANS-FACTORIAL HepG2 Assay for human Vitamin D Receptor (VDR) (AID 2283022). The method in brief:
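Fluorescence of labelled reporter cDNA fragments, resolved by capillary electrophoresis, gives mRNA induction after 24 h treatment of HepG2 cells carrying transfected Gal4-fusion reporter units. Activity is fitted in the positive direction with DMSO as baseline.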

Experiment [8] can be described thus: TOX21_p53_BLA_p2_viability: Viability Assessment in the Tox21 HCT-116 p53 Agonism Beta-lactamase Assay, Phase 2 (AID 2283591).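 Further: compound exposure lasted 16 h at 37 °C; actives lower the ATP signal meaning cytotoxicity.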 The method in brief:
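Cytotoxicity readout: CellTiter-Glo ATP luminescence, 30 min at room temperature, after the beta-lactamase read. Cells were HCT116 exposed 16 h at 37C to compounds pin-transferred at 217-fold dilution from DMSO stocks.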

Experiment [9] concerns the target Cellular tumor antigen p53 (Homo sapiens) (UniProt P04637). The experiment can be described thus: TOX21_p53_BLA_p3_ratio: Tox21 HCT-116 p53 Agonism Beta-lactamase Assay, Ratio, Phase 3 (AID 2283596). The method in brief:
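Cells were seeded at 4000/well, rested 5 h at 37C, then dosed with DMSO compound solutions (217-fold dilution) for 16 h. CCF4-AM substrate was loaded for 2 h at room temperature, and the 460/530 nm emission ratio was fitted for gain of signal versus DMSO.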

The nature of experiment [10]: TOX21_p53_BLA_p4_viability: Viability Assessment in the Tox21 HCT-116 p53 Agonism Beta-lactamase Assay, Phase 4 (AID 2283597).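 Further: hits lower the luminescence signal meaning cytotoxicity.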 The method in brief: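 Viability is taken as cellular ATP: after 16 h compound exposure of HCT116 cells and a 2 h room-temperature CCF4-AM substrate step, CellTiter-Glo reagent is added and luminescence is measured 30 min later.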
Experiment [11] concerns the target Cellular tumor antigen p53 (Homo sapiens) (UniProt P04637). Description: TOX21_p53_BLA_p4_ratio: Tox21 HCT-116 p53 Agonism Beta-lactamase Assay, Ratio, Phase 4 (AID 2283601). The method in brief:
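Signal is the blue/green (460nm/530nm) ratio of cleaved versus uncleaved CCF4-AM substrate, read after 2 h substrate loading. Cells were HCT116 carrying the p53-responsive beta-lactamase reporter, dosed 16 h at 37C, 5% CO2; CellTiter-Glo measured in parallel.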

Experiment [12] is described as follows: ATG_ERE_CIS: Attagene CIS-FACTORIAL HepG2 Assay for Estrogen Response Element (ERE) (AID 2282940; active means hit-call score of the fitted dose curve at least 0.9, where 1 is the maximum; inactive means score below 0.9). The note with it: HepG2 ERE cis-reporter, Attagene RNA transcript; actives raise or lower the signal. The method in brief: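 HepG2 cells transiently transfected with cis-promoter-driven multiplexed reporter transcription units report endogenous TF activity. After 24 h compound exposure, reporter mRNA is quantified by RT-PCR with capillary electrophoresis fluorescence; bidirectional fitting versus DMSO baseline.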

Experiment [13] concerns the target human Peroxisome Proliferator-activated Receptor delta (PPARd), PPARD (gene 5467) (UniProt Q03181). The experiment can be described thus: ATG_PPARd_TRANS: Attagene TRANS-FACTORIAL HepG2 Assay for human Peroxisome Proliferator-activated Receptor delta (PPARd) (AID 2283002). The method in brief: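 Read-out is induced reporter mRNA, quantified by RT-PCR with fluorescent labelling and capillary electrophoresis after 24 h dosing. Cells are HepG2 transiently carrying multiple GAL4-UAS reporter units driven by exogenous NR-GAL4 chimeras; DMSO serves as baseline.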

Experiment [14] has as its target human RAR-related Orphan Receptor beta (RORb), RORB (gene 6096) (UniProt Q92753). The experiment can be described thus: ATG_RORb_TRANS: Attagene TRANS-FACTORIAL HepG2 Assay for human RAR-related Orphan Receptor beta (RORb) (AID 2283010). The method in brief: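 Read-out is reporter mRNA induction, quantified by RT-PCR with fluorescent capillary electrophoresis, 24 h post-dose in transiently transfected HepG2 expressing exogenous NR-Gal4 chimera. Activity fitted upward versus DMSO.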

Experiment [15] deals with human Retinoid X Receptor beta (RXRb), RXRB (gene 6257) (UniProt P28702). The experiment can be described thus: ATG_RXRb_TRANS: Attagene TRANS-FACTORIAL HepG2 Assay for human Retinoid X Receptor beta (RXRb) (AID 2283013). The method in brief: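 Readout is reporter transcript induction after 24 h dosing. It is measured by RT-PCR of total RNA followed by fluorescent capillary electrophoresis. HepG2 liver cells carry transfected multiple reporter units driven by an exogenous RXRb-Gal4 fusion; activity is relative to DMSO.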
Chain of human Retinoid X Receptor beta (RXRb), RXRB (gene 6257) (P28702 whole entry, looked up, the tested form may be a part): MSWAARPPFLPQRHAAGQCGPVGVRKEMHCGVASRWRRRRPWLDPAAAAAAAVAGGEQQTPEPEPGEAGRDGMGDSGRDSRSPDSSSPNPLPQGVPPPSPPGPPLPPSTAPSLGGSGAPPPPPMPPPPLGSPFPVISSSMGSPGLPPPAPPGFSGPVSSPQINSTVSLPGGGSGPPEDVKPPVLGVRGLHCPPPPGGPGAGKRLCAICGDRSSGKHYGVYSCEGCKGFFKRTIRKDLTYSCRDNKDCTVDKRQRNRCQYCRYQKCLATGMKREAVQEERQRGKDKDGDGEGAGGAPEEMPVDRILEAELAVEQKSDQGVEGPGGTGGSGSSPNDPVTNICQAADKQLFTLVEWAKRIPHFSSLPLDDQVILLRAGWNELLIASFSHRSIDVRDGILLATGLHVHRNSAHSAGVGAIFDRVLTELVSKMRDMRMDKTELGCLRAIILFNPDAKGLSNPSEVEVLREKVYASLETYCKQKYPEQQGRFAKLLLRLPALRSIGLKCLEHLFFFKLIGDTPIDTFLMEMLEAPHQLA

Experiment [16] has as its target Oxysterols receptor LXR-alpha (Homo sapiens) (UniProt Q13133). Description: ATG_LXRa_TRANS: Attagene TRANS-FACTORIAL HepG2 Assay for human Liver X Receptor alpha (LXRa) (AID 2282980). The note with it: HepG2 Attagene TRANS reporter, LXRa transactivation. The method in brief:
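Transient HepG2 transfectants, 24 h dosing, RT-PCR/CE mRNA reporter quantitation; gain-of-signal vs DMSO.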

Experiment [17] deals with Bile acid receptor (Homo sapiens) (UniProt Q96RI1). The experiment can be described thus: ATG_IR1_CIS: Attagene CIS-FACTORIAL HepG2 Assay for human Nuclear Receptor Subfamily 1 Group H Member 4 (NR1H4), IR1 submotif (AID 2282946; active means hit-call score of the fitted dose curve at least 0.9, where 1 is the maximum; inactive means score below 0.9). The note with it: IR1 reporter transcription, actives raise or lower the signal. The method in brief:
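HepG2 cells transiently transfected with multiplexed cis-element reporter units read endogenous transcription factor activity. After 24 h compound exposure, reporter mRNA was quantified by RT-PCR, fluorescent labelling, HpaI digestion and capillary electrophoresis; bidirectional fitting versus DMSO baseline.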

Experiment [18] can be described thus: ATG_PBREM_CIS: Attagene CIS-FACTORIAL HepG2 Assay for human Phenobarbital-responsive Enhancer Module (PBREM) (AID 2282955; active means hit-call score of the fitted dose curve at least 0.9, where 1 is the maximum; inactive means score below 0.9). The conditions noted are these: HepG2 PBREM cis-reporter, Attagene multiplexed transcription; actives raise or lower the signal. The method in brief: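 Measures endogenous factor action on a phenobarbital-responsive enhancer module. HepG2 transiently carrying cis reporters, 24 h treatment, mRNA read-out by RT-PCR plus capillary electrophoresis.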

In experiment [19] the target is Bile acid receptor (Homo sapiens) (UniProt Q96RI1). The experiment can be described thus: ATG_FXR_TRANS: Attagene TRANS-FACTORIAL HepG2 Assay for Farnesoid X Receptor (FXR) (AID 2282979).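 Further: hits raise reporter mRNA above DMSO so AC50 marks FXR activation.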 The note with it: HepG2 Attagene TRANS FXR-GAL4 reporter transcription. The method in brief: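 Chimeric FXR-GAL4 activity in transiently transfected human HepG2 liver cells is scored as induction of reporter mRNA after 24 h of dosing. Detection uses RT-PCR with fluorescent labelling and capillary electrophoresis, with DMSO serving as baseline.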
Chain of Bile acid receptor (Homo sapiens) (Q96RI1 whole entry, looked up, the tested form may be a part): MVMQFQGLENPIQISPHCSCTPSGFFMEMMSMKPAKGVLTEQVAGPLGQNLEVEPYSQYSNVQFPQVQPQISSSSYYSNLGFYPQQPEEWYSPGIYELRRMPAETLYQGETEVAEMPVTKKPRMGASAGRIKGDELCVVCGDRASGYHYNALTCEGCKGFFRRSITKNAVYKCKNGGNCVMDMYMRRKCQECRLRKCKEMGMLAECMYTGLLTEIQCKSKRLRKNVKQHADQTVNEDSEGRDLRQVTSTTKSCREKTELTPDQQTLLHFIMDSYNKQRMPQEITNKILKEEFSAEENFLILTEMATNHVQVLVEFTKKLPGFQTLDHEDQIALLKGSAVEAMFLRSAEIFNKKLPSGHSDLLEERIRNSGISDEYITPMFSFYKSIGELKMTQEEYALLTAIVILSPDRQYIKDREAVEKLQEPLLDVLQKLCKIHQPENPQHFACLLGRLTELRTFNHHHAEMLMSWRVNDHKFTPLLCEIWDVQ

Experiment [20] is described as follows: TOX21_p53_BLA_p3_viability: Viability Assessment in the Tox21 HCT-116 p53 Agonism Beta-lactamase Assay, Phase 3 (AID 2283593).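 Further: cells exposed to compound for 16 h before reading.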 The method in brief:
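Cellular ATP was quantified by CellTiter-Glo luminescence, read after 30 min at room temperature. Beforehand, HCT116 cells (4000/well) received compound 5 h post-seeding, 217-fold diluted from DMSO, then incubated 16 h at 37C.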

Chain of Peroxisome proliferator-activated receptor gamma (Homo sapiens) (P37231 whole entry, looked up): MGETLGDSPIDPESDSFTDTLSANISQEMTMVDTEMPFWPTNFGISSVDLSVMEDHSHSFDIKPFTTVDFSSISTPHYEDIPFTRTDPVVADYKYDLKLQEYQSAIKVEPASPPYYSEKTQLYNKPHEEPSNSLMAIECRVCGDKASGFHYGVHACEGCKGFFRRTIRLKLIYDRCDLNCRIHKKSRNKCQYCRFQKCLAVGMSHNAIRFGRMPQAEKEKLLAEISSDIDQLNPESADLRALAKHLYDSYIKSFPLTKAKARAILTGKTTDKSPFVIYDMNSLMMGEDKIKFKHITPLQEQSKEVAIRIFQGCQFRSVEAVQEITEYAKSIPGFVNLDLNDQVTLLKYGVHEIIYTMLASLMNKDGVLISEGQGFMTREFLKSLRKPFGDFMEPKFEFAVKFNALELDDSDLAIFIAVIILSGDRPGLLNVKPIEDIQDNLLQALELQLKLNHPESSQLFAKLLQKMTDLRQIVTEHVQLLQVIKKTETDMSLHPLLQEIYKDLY
Chain of human Vitamin D Receptor (VDR), VDR (gene 7421) (P11473 whole entry, looked up, the tested form may be a part): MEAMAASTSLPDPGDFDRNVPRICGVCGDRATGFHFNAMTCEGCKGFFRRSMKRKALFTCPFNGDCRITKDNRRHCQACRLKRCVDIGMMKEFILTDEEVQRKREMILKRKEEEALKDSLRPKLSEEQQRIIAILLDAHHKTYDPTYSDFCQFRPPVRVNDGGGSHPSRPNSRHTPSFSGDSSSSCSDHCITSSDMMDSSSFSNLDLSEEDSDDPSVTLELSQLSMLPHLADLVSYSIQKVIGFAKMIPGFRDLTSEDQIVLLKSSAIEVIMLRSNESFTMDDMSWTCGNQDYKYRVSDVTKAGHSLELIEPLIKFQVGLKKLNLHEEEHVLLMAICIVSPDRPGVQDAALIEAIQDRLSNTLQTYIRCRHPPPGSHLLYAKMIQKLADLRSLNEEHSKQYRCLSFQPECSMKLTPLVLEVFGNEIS
Chain of Glucocorticoid receptor (Homo sapiens) (P04150 whole entry, looked up): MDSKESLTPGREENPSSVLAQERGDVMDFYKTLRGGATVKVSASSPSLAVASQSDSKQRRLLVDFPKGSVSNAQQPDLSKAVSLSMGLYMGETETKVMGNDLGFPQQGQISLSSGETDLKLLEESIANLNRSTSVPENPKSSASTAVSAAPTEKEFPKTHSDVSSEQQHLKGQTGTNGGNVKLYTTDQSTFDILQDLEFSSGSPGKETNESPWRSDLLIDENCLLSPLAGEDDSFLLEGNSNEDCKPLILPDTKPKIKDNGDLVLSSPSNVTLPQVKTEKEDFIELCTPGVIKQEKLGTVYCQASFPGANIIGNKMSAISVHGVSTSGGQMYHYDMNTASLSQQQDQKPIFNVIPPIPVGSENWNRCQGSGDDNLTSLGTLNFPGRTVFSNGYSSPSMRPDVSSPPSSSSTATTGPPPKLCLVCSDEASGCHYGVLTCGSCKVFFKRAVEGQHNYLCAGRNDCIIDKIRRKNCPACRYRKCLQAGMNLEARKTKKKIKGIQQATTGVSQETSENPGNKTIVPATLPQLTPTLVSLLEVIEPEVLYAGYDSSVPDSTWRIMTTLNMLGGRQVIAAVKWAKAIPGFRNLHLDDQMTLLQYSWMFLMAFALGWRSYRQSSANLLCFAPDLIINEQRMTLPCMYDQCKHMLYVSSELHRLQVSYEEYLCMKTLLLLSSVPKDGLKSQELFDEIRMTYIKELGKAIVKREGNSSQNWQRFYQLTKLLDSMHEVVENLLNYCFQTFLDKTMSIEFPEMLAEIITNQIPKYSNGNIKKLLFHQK
Chain of human Peroxisome Proliferator-activated Receptor delta (PPARd), PPARD (gene 5467) (Q03181 whole entry, looked up, the tested form may be a part): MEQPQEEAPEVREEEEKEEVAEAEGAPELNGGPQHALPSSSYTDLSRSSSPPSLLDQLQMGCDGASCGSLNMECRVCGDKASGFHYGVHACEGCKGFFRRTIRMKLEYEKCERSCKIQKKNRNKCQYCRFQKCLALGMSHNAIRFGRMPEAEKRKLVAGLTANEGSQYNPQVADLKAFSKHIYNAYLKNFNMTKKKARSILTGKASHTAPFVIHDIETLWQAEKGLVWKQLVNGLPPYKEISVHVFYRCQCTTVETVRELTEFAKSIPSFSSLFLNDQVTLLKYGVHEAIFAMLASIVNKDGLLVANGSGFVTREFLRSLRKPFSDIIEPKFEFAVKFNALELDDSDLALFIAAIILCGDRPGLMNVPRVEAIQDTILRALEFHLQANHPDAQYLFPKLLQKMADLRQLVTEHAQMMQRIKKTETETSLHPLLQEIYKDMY
Chain of Cellular tumor antigen p53 (Homo sapiens) (P04637 whole entry, looked up): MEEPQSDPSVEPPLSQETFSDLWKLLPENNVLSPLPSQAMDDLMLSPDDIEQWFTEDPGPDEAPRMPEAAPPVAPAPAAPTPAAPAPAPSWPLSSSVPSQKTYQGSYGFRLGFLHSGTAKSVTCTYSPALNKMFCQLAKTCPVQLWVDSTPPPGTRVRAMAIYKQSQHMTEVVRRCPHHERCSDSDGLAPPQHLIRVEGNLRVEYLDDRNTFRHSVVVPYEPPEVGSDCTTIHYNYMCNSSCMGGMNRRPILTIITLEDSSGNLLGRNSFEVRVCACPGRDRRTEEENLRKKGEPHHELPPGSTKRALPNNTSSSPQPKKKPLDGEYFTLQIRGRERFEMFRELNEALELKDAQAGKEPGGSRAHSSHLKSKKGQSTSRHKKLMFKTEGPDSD
Chain of Oxysterols receptor LXR-alpha (Homo sapiens) (Q13133 whole entry, looked up): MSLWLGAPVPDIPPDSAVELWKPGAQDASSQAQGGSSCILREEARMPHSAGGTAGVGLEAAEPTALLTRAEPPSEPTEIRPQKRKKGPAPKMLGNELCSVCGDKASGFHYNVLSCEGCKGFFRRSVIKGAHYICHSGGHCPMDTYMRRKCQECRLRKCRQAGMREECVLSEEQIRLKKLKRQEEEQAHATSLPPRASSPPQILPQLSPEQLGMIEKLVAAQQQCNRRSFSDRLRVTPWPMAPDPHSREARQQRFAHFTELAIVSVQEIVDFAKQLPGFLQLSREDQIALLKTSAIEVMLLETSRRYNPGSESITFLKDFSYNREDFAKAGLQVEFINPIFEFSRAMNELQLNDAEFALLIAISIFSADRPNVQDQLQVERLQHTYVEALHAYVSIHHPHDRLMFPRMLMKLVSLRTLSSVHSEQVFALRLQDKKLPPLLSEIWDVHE
Chain of human RAR-related Orphan Receptor beta (RORb), RORB (gene 6096) (Q92753 whole entry, looked up, the tested form may be a part): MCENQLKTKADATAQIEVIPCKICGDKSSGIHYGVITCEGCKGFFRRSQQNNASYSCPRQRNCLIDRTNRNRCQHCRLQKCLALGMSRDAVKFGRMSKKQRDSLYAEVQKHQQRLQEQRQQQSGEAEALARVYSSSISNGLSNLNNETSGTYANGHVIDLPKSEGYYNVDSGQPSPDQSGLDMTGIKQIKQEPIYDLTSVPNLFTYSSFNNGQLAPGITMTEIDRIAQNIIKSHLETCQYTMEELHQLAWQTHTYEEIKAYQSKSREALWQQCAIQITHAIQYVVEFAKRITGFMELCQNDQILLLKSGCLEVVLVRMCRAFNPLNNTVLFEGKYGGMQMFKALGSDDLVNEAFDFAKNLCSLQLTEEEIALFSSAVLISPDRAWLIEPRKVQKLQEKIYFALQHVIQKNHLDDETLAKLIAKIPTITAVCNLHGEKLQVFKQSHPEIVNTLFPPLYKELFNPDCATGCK

Usually AC50 stands for the concentration at which the activity in the assay is half-maximal. For `N#Cc1cc(I)c(O)c(I)c1`, the compound was classed as inactive in [1], in experiment [2], in experiment [3], in experiment [4], in experiment [5] and in [7]. Moreover, the compound was called inactive in [8] and in experiment [10]. For the same compound, the figures for the concentration at half-maximal activity (AC50) in experiment [6], in experiment [9] and in experiment [11] were 10.7 µM (active), 6.09 µM (active) and 13.9 µM (active), respectively.
As for `CCC(C)(C)O`, the compound was classed as inactive in experiment [12], in [1], in experiment [2], in [4] and in experiment [5].
Consider `CCN(CC)C(=S)S`, for which the call in [12], in experiment [13], in [14] and in [15] was inactive. In addition, in experiment [6], the AC50 is 51.5 µM (active).
Take `C[N+](=O)[O-]`: the compound was called inactive in experiment [12], in [1], in experiment [4], in experiment [5], in experiment [16] and in [13]. The compound was classed as inactive in experiment [8], in experiment [10] and in [11].
Take `CC1(C)CC(=O)CC(C)(C)N1[O]`: the call in [17], in experiment [18], in experiment [1], in experiment [2], in experiment [3] and in experiment [4] was inactive. The outcome in experiment [19], in experiment [13], in [6], in [7], in experiment [8] and in experiment [10] was inactive. In experiment [11], the result was inactive.
With `ClCC(Cl)Cl`, the call in experiment [12], in [18], in experiment [2], in experiment [4], in experiment [6] and in experiment [15] was inactive. The compound was called inactive in [7], in [20] and in experiment [11].
Turning to `C=Cc1cccc(CCl)c1`, the compound was classed as inactive in experiment [12], in [17], in [1], in experiment [2], in experiment [3] and in experiment [15]. For the same compound, the compound was called inactive in experiment [8], in experiment [20], in experiment [9], in experiment [10] and in experiment [11].
As to `CC(C)(C)C(O)C(Oc1ccc(-c2ccccc2)cc1)n1cncn1` (stereo not given), the compound was classed as inactive in experiment [12], in experiment [3], in experiment [4], in [5], in [19] and in [13]. The outcome in [15] and in experiment [7] was inactive. Also, the results for the half-maximal activity concentration (AC50) in experiment [17] and in experiment [6] were 55.2 µM (active) and 14.3 µM (active), respectively.
As for `CC(C)(c1cc(Cl)c(O)c(Cl)c1)c1cc(Cl)c(O)c(Cl)c1`, the result in [1], in [3], in experiment [5], in [13], in experiment [7] and in experiment [20] was inactive. For the same compound, the outcome in experiment [11] was inactive. Moreover, the AC50 in [15] is 9.09 µM (active); in experiment [8], 46.1 µM (active) and 33.1 µM (active); in experiment [20], 65.5 µM (active); in [9], 48.2 µM (active) and 17.7 µM (active); in experiment [11], 19.7 µM (active).
